# Measurements published in the supplement of paper PMC8728848.
# Many of the other results were omitted from the sample, so the strongest signals are more common in it than they were.
# Experiments:
# Assay in all cases: glycan array binding signal (z-score within array); higher = stronger binding
# Conditions in all cases: glycan notation: IUPAC condensed, linker removed; mutation: H84T
# Fuc(a1-2)Gal(b1-3)GlcNAc = target: Fuc(a1-2)Gal(b1-3)GlcNAc
# Outline: (§1)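 Columns mapping to the same glycan were averaged after glycan names were converted to IUPAC-condensed notation. The data come from 3228 arrays in the Consortium for Functional Glycomics database, limited to those with an available protein sequence. Binding is reported as a within-array Z-score averaged across arrays of one protein sequence and across linkers.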
# [1] = target: Fuc(a1-2)Gal(b1-3)GlcNAc(b1-2)Man(a1-3)[Fuc(a1-2)Gal(b1-3)GlcNAc(b1-2)Man(a1-6)]Man(b1-4)GlcNAc(b1-4)[Fuc(a1-6)]GlcNAc
# Outline: as §1
# [2] = target: Fuc(a1-2)Gal(b1-4)GlcNAc(b1-3)Gal(b1-4)GlcNAc(b1-2)Man(a1-3)[Fuc(a1-2)Gal(b1-4)GlcNAc(b1-3)Gal(b1-4)GlcNAc(b1-2)Man(a1-6)]Man(b1-4)GlcNAc(b1-4)GlcNAc
# Outline: as §1
# [3] = target: Fuc(a1-2)Gal(b1-4)[Fuc(a1-3)]GlcNAc(b1-3)[Neu5Ac(a2-6)Gal(b1-4)GlcNAc(b1-6)]Gal(b1-4)Glc
# Outline: as §1
# [4] = target: Fuc(a1-2)[GalNAc(a1-3)]Gal(b1-3)GalNAc(b1-3)Gal(a1-4)Gal(b1-4)Glc
# Outline: as §1
# Fuc(a1-3)GlcNAc = target: Fuc(a1-3)GlcNAc
# Outline: as §1
# Fuc(b1-3)GlcNAc = target: Fuc(b1-3)GlcNAc
# Outline: as §1
# [5] = target: Gal(a1-3)Gal(b1-3)[Fuc(a1-4)]GlcNAc(b1-2)Man(a1-3)[Gal(a1-3)Gal(b1-3)[Fuc(a1-4)]GlcNAc(b1-2)Man(a1-6)]Man(b1-4)GlcNAc(b1-4)GlcNAc
# Outline: as §1
# [6] = target: Gal(b1-3)GlcNAc(b1-6)GalNAc
# Outline: as §1
# [7] = target: Gal(b1-3)[Neu5Ac(a2-6)]GalNAc
# Outline: as §1
# [8] = target: Gal(b1-4)GlcNAc(b1-2)[Gal(b1-4)GlcNAc(b1-6)]Man(a1-6)[GlcNAc(b1-4)][Gal(b1-4)GlcNAc(b1-2)Man(a1-3)]Man(b1-4)GlcNAc(b1-4)GlcNAc
# Outline: as §1
# [9] = target: Gal(b1-4)GlcNAc(b1-6)Gal(b1-4)GlcNAc
# Outline: as §1
# [10] = target: Gal3S(b1-4)[Fuc(a1-3)]GlcNAc6S
# Outline: as §1
# [11] = target: GlcNAc(a1-4)Gal(b1-4)GalNAc
# Outline: as §1
# [12] = target: GlcNAc(b1-3)Gal(b1-4)GlcNAc(b1-3)Gal(b1-4)GlcNAc(b1-3)Gal(b1-4)GlcNAc(b1-2)Man(a1-3)[GlcNAc(b1-3)Gal(b1-4)GlcNAc(b1-3)Gal(b1-4)GlcNAc(b1-3)Gal(b1-4)GlcNAc(b1-2)Man(a1-6)]Man(b1-4)GlcNAc(b1-4)[Fuc(a1-6)]GlcNAc
# Outline: as §1
# [13] = target: GlcNAc6S(b1-3)Gal(b1-4)GlcNAc
# Outline: as §1
# Kdn(a2-3)Gal(b1-4)GlcNAc = target: Kdn(a2-3)Gal(b1-4)GlcNAc
# Outline: as §1
# [14] = target: Man(a1-2)Man(a1-2)Man(a1-6)[Man(a1-3)]Man
# Outline: as §1
# [15] = target: Man(a1-2)Man(a1-3)[Man(a1-2)Man(a1-6)]Man
# Outline: as §1
# [16] = target: Man(a1-2)Man(a1-3)[Man(a1-2)Man(a1-6)]Man(a1-6)[Man(a1-2)Man(a1-2)Man(a1-3)]Man
# Outline: as §1
# [17] = target: Man(a1-2)Man(a1-3)[Man(a1-2)Man(a1-6)]Man(a1-6)[Man(a1-2)Man(a1-2)Man(a1-3)]Man(b1-4)GlcNAc(b1-4)GlcNAc
# Outline: as §1
# [18] = target: Man(a1-2)Man(a1-3)[Man(a1-6)]Man(a1-6)[Man(a1-2)Man(a1-3)]Man(b1-4)GlcNAc(b1-4)GlcNAc
# Outline: as §1
# [19] = target: Man(a1-2)Man(a1-6)[Man(a1-3)]Man(a1-6)[Man(a1-2)Man(a1-2)Man(a1-3)]Man
# Outline: as §1
# [20] = target: Man(a1-2)Man(a1-6)[Man(a1-3)]Man(a1-6)[Man(a1-2)Man(a1-2)Man(a1-3)]Man(b1-4)GlcNAc(b1-4)GlcNAc
# Outline: as §1
# Man(a1-3)[Man(a1-6)]Man = target: Man(a1-3)[Man(a1-6)]Man
# Outline: as §1
# [21] = target: Man(a1-3)[Man(a1-6)]Man(a1-6)[Man(a1-2)Man(a1-3)]Man(b1-4)GlcNAc(b1-4)GlcNAc
# Outline: as §1
# [22] = target: Man(a1-3)[Man(a1-6)]Man(a1-6)[Man(a1-3)]Man(b1-4)GlcNAc(b1-4)GlcNAc
# Outline: as §1
# [23] = target: Man(a1-3)[Man(a1-6)]Man(b1-4)GlcNAc(b1-4)GlcNAc
# Outline: as §1
# [24] = target: Man(a1-3)[Man(a1-6)]Man(b1-4)GlcNAc(b1-4)[Fuc(a1-6)]GlcNAc
# Outline: as §1
# Neu5Ac(a2-3)Gal = target: Neu5Ac(a2-3)Gal
# Outline: as §1
# [25] = target: Neu5Ac(a2-3)Gal(b1-4)GlcNAc(b1-2)Man
# Outline: as §1
# [26] = target: Neu5Ac(a2-3)Gal(b1-4)GlcNAc(b1-2)Man(a1-3)[Neu5Ac(a2-3)Gal(b1-4)GlcNAc(b1-2)Man(a1-6)]Man(b1-4)GlcNAc(b1-4)GlcNAc
# Outline: as §1
# [27] = target: Neu5Ac(a2-3)Gal(b1-4)GlcNAc(b1-3)Gal(b1-3)GlcNAc
# Outline: as §1
# [28] = target: Neu5Ac(a2-3)Gal(b1-4)GlcNAc(b1-3)Gal(b1-4)GlcNAc(b1-3)[Neu5Ac(a2-3)Gal(b1-4)GlcNAc(b1-3)Gal(b1-4)GlcNAc(b1-6)]GalNAc
# Outline: as §1
# [29] = target: Neu5Ac(a2-3)Gal(b1-4)GlcNAc(b1-3)Gal(b1-4)[Fuc(a1-3)]GlcNAc
# Outline: as §1
# [30] = target: Neu5Ac(a2-3)Gal(b1-4)[Fuc(a1-3)]GlcNAc
# Outline: as §1
# [31] = target: Neu5Ac(a2-3)Gal(b1-4)[Fuc(a1-3)]GlcNAc(b1-6)[Gal(b1-3)]GalNAc
# Outline: as §1
# [32] = target: Neu5Ac(a2-6)Gal(b1-4)GlcNAc(b1-2)Man(a1-3)[Man(a1-6)]Man(b1-4)GlcNAc(b1-4)GlcNAc
# Outline: as §1
# [33] = target: Neu5Ac(a2-6)Gal(b1-4)GlcNAc(b1-2)[Neu5Ac(a2-6)Gal(b1-4)GlcNAc(b1-4)]Man(a1-3)[GlcNAc(b1-4)][Neu5Ac(a2-6)Gal(b1-4)GlcNAc(b1-4)Man(a1-6)]Man(b1-4)GlcNAc(b1-4)GlcNAc
# Outline: as §1
# [34] = target: Neu5Ac(b2-6)Gal(b1-4)GlcNAc
# Outline: as §1
# [35] = target: Neu5Gc(a2-8)Neu5Gc(a2-3)Gal(b1-4)GlcNAc
# Outline: as §1
binder,measurement,setting,value
Banana lectin (Musa acuminata) (protein) MNGAIKVGAWGGNGGSAFDMGPAYRIISVKIFSGDVVDGVDVTFTYYGKTETRHYGGSGGTPHEIVLQEGEYLVGMAGEVANYTGAVVLGKLGFSTNKKAYGPFGNTGGTPFSLPIAAGKISGFFGRGGKFLDAIGVYLEPLEHHHHHH,glycan array binding signal (z-score),Fuc(a1-2)Gal(b1-3)GlcNAc,-0.164
same,glycan array binding signal (z-score),[1],-0.026
same,glycan array binding signal (z-score),[2],-0.09
same,glycan array binding signal (z-score),[3],-0.193
same,glycan array binding signal (z-score),[4],-0.165
same,glycan array binding signal (z-score),Fuc(a1-3)GlcNAc,-0.218
same,glycan array binding signal (z-score),Fuc(b1-3)GlcNAc,-0.189
same,glycan array binding signal (z-score),[5],0.562
same,glycan array binding signal (z-score),[6],-0.155
same,glycan array binding signal (z-score),[7],-0.154
same,glycan array binding signal (z-score),[8],-0.098
same,glycan array binding signal (z-score),[9],-0.206
same,glycan array binding signal (z-score),[10],-0.177
same,glycan array binding signal (z-score),[11],-0.184
same,glycan array binding signal (z-score),[12],-0.082
same,glycan array binding signal (z-score),[13],-0.199
same,glycan array binding signal (z-score),Kdn(a2-3)Gal(b1-4)GlcNAc,-0.189
same,glycan array binding signal (z-score),[14],8.2
same,glycan array binding signal (z-score),[15],2.21
same,glycan array binding signal (z-score),[16],7.07
same,glycan array binding signal (z-score),[17],5.46
same,glycan array binding signal (z-score),[18],4.86
same,glycan array binding signal (z-score),[19],5.72
same,glycan array binding signal (z-score),[20],10.1
same,glycan array binding signal (z-score),Man(a1-3)[Man(a1-6)]Man,6.01
same,glycan array binding signal (z-score),[21],11.3
same,glycan array binding signal (z-score),[22],5.96
same,glycan array binding signal (z-score),[23],4.6
same,glycan array binding signal (z-score),[24],1.98
same,glycan array binding signal (z-score),Neu5Ac(a2-3)Gal,-0.212
same,glycan array binding signal (z-score),[25],-0.188
same,glycan array binding signal (z-score),[26],-0.182
same,glycan array binding signal (z-score),[27],-0.175
same,glycan array binding signal (z-score),[28],-0.109
same,glycan array binding signal (z-score),[29],-0.179
same,glycan array binding signal (z-score),[30],-0.19
same,glycan array binding signal (z-score),[31],-0.16
same,glycan array binding signal (z-score),[32],0.399
same,glycan array binding signal (z-score),[33],-0.177
same,glycan array binding signal (z-score),[34],-0.184
same,glycan array binding signal (z-score),[35],-0.162
